Results from PubChem BioAssay (Tox21).
Inconclusive results are not listed. Entries that show only a call come without a potency. The source made the active and inactive calls. Unless noted, calls follow the shape of the dose curve; as a rule, active = well fitted curve in the direction sought with a large enough effect in the repeat runs; inconclusive = weak or mixed curves; inactive = no such curve, though single readings can be large; an effect the other way counts as inactive or inconclusive.

Columns and labels:
[1] = qHTS assay to test for compound auto fluorescence at 535 nm (green) in HEK293 cells (AID 720680)
[2] = qHTS assay to test for compound auto fluorescence at 460 nm (blue) in HEK293 cell free culture (AID 720681)
In short: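 Test compounds were pinned into cell-free culture medium (DMEM with 10% FBS) and fluorescence was read directly at Ex/Em 405/460 nm. Signals were expressed as fluorescence equivalents of triamterene, with DMSO vehicle as control.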

[3] = qHTS assay to test for compound auto fluorescence at 535 nm (green) in HEK293 cell free culture (AID 720682)
In short: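 Fluorescein serves as the green reference fluorophore; each compound's intrinsic emission at 535 nm (excitation 485 nm) is reported as an equivalent amount of that dye, measured in serum-containing DMEM without cells.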

[4] = qHTS assay to test for compound auto fluorescence at 590 nm (red) in HEK293 cell free culture (AID 720683)
In short: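 Tox21 10K library compounds were pinned into cell-free DMEM with 10% FBS and fluorescence was read at excitation 540 nm. Activity is expressed as Rose Bengal sodium equivalency.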

[5] = qHTS assay to test for compound auto fluorescence at 590 nm (red) in HepG2 cell free culture (AID 720684)
In short: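 Measured in medium alone (MEM containing 10% FBS) following pintool addition of compound; emission at 590 nm with 540 nm excitation, referenced to Rose Bengal sodium.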

[6] = qHTS assay to test for compound auto fluorescence at 460 nm (blue) in HepG2 cell free culture (AID 720685)
In short: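 Compound (23 nL) or DMSO pinned into cell-free MEM with 10% FBS; blue fluorescence read at 405/460 nm excitation/emission, expressed as auto-fluorescence equivalency to triamterene.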

[7] = qHTS assay to test for compound auto fluorescence at 535 nm (green) in HepG2 cell free culture (AID 720686)
[8] = qHTS assay to test for compound auto fluorescence at 460 nm (blue) in HepG2 cells (AID 720687)
In short: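 Cells (2,000/well in MEM with 10% FBS) attached overnight at 37 C, then were exposed to compound or DMSO for 1 hr at 37 C, 5% CO2. Fluorescence read at Ex/Em 405/460 nm, expressed as triamterene-equivalent signal.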

[9] = target: Glucocorticoid receptor (Homo sapiens) (UniProt P04150); test: qHTS assay to identify small molecule agonists of the glucocorticoid receptor (GR) signaling pathway (AID 720691; active = well fitted activation curve with a large enough effect in the signal ratio in the repeat runs, not every such curve was filed as active; the % refers to the signal ratio)
Glucocorticoid receptor (Homo sapiens), sequence (P04150 whole entry, looked up): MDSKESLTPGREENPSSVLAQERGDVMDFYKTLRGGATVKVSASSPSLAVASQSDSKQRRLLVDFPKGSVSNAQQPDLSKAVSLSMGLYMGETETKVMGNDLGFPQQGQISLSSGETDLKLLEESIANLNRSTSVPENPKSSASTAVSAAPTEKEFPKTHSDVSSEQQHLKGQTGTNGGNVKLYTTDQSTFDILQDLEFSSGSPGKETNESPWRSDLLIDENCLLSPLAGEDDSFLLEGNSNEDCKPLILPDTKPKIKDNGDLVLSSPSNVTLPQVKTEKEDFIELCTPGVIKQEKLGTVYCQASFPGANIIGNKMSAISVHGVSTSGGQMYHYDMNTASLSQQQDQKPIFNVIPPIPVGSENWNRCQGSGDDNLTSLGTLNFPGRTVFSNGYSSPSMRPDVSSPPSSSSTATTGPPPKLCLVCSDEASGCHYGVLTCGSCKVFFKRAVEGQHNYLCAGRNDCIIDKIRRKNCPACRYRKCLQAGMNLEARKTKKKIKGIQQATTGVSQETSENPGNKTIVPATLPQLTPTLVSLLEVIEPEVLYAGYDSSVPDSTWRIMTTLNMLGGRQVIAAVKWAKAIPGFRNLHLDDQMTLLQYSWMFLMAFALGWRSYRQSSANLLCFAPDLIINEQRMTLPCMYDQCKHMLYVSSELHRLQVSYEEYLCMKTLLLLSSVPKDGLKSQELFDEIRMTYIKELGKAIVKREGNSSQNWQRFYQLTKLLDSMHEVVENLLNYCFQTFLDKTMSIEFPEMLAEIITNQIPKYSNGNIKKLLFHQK
In short: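 qHTS in GR-bla HeLa cells: 4 h settling at 37 C/5% CO2, 18 h compound incubation at 37 C, 2 h LiveBLAzer B/G FRET substrate at room temperature, fluorescence intensity measured.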

[10] = target: Glucocorticoid receptor (Homo sapiens) (UniProt P04150); test: qHTS assay to identify small molecule antagonists of the glucocorticoid receptor (GR) signaling pathway (AID 720692; active = well fitted inhibition curve with a large enough effect in the signal ratio in the repeat runs, not every such curve was filed as active; the % refers to the signal ratio)
In short: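 Inhibition of glucocorticoid signalling is measured in HeLa cells with a GRE-controlled beta-lactamase reporter; cells are co-treated with compound and 5 nM dexamethasone (final) for 18 h before FRET substrate readout.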

[11] = qHTS assay to identify small molecule antagonists of the glucocorticoid receptor (GR) signaling pathway - cell viability counter screen (AID 720693); also: nearly all actives have a fitted effect of over 55% in size
[12] = qHTS assay for identifying genotoxic compounds that show differential cytotoxicity against isogenic chicken DT40 cell lines with known DNA damage response pathways - wild type cell line (AID 743012); also: nearly all actives have a fitted effect of over 60% in size; also: potency is read from the fitted curve at half-maximal effect
In short: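 First, wild type DT40 cells were plated at 300 per well and equilibrated about 0.5 h at 37 C/5% CO2. Next, compounds in DMSO were added and exposure lasted 40 h. Finally, CellTiter-Glo was added for 30 min at room temperature and luminescence recorded.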

[13] = qHTS assay for identifying genotoxic compounds that show differential cytotoxicity against isogenic chicken DT40 cell lines with known DNA damage response pathways - Rad54/Ku70 mutant cell line (AID 743015); also: nearly all actives have a fitted effect of over 60% in size; also: potency is read from the fitted curve at half-maximal effect
[14] = target: Androgen receptor (Homo sapiens) (UniProt P10275); test: qHTS assay to identify small molecule antagonists of the androgen receptor (AR) signaling pathway (AID 743035; active = well fitted inhibition curve with a large enough effect in the signal ratio in the repeat runs, not every such curve was filed as active; the % refers to the signal ratio)
Androgen receptor (Homo sapiens), sequence (P10275 whole entry, looked up): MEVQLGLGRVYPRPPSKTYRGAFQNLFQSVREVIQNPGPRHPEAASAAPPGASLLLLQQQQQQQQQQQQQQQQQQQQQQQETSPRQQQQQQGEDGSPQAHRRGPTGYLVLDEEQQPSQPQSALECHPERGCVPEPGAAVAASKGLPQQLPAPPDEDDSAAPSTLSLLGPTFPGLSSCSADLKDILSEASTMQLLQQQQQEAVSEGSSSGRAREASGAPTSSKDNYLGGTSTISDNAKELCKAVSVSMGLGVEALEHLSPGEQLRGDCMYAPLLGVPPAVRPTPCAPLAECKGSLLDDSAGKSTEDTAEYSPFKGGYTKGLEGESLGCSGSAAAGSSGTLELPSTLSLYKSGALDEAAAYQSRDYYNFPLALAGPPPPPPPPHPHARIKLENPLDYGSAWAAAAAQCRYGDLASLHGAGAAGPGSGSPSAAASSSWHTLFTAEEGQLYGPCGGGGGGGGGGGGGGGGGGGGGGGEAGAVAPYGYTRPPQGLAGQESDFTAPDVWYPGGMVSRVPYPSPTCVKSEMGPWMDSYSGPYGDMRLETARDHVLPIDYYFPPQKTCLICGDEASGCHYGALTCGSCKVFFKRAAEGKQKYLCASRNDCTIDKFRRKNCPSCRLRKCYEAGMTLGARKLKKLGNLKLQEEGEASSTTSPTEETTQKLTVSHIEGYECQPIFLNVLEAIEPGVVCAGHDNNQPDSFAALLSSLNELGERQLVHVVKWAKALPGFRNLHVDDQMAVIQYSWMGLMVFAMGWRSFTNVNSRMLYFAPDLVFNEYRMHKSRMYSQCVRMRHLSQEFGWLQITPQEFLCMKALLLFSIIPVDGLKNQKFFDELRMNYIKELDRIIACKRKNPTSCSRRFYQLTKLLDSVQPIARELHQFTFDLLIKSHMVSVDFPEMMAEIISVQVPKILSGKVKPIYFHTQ
In short: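 Beta-lactamase FRET read (2 h RT incubation with LiveBLAzer B/G) following 16 h of compound plus R1881 treatment of AR-UAS-bla HEK293 cells, which had been pre-incubated 4 h at 37C.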

[15] = target: Androgen receptor (Homo sapiens) (UniProt P10275); test: qHTS assay to identify small molecule agonists of the androgen receptor (AR) signaling pathway (AID 743036; active = well fitted activation curve with a large enough effect in the signal ratio in the repeat runs, with a control signal flat, not every such curve was filed as active; the % refers to the signal ratio)
In short: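 Fluorescence from a beta-lactamase FRET substrate served as read-out in AR-UAS-bla GripTite HEK293 cells. Cells were treated with DMSO-dissolved compounds for 16 h at 37C, then with LiveBLAzer B/G substrate for 2 h at room temperature.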

[16] = target: Androgen receptor (Homo sapiens) (UniProt P10275); test: qHTS assay to identify small molecule agonists of the androgen receptor (AR) signaling pathway using the MDA cell line (AID 743040; also: nearly all actives have a fitted effect of over 20% in size)
In short: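 Luminescence from ONE-Glo, read after 30 min at room temperature, reflects MMTV-driven luciferase in MDA-kb2 cells (AR- and GR-responsive). Treatment lasted 16 h at 37C, 0% CO2.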

[17] = qHTS assay to identify small molecule antagonists of the androgen receptor (AR) signaling pathway using the MDA cell line - cell viability counter screen (AID 743041; also: nearly all actives have a fitted effect of over 45% in size)
In short: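 Viability counter screen run alongside the AR antagonist reporter: cells seeded 5 h before compound, R1881 added, 16 h incubation at 37C without CO2, fluorescent CellTiter-Fluor signal quantified.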

[18] = qHTS assay for identifying genotoxic compounds that show differential cytotoxicity against isogenic chicken DT40 cell lines with known DNA damage response pathways - Rev3 mutant cell line (AID 743014); also: nearly all actives have a fitted effect of over 55% in size; also: potency is read from the fitted curve at half-maximal effect
[19] = qHTS assay to identify small molecule antagonists of the androgen receptor (AR) signaling pathway - cell viability counter screen (AID 743033; also: nearly all actives have a fitted effect of over 45% in size)
[20] = qHTS assay to identify small molecule antagonists of the thyroid receptor (TR) signaling pathway - cell viability counter screen (AID 743064); also: nearly all actives have a fitted effect of over 50% in size
In short: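 Fluorescence from CellTiter-Fluor, added after 23.5 h exposure at 37 °C, reported viability of GH3.TRE-Luc cells co-treated with compound and 1 nM T3. Measured in the same wells as the luciferase TR readout.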

SMILES | outcome [1] | outcome [2] | outcome [3] | outcome [4] | outcome [5] | outcome [6] | outcome [7] | outcome [8] | Potency [9] | Potency [10] | Potency [11] | Potency [12] | Potency [13] | Potency [14] | outcome [15] | outcome [16] | Potency [17] | Potency [18] | Potency [19] | Potency [20]
CCCOc1nn(C(=O)NS(=O)(=O)c2ccccc2C(=O)OC)c(=O)n1C | inactive | inactive | inactive | inactive | inactive | inactive | inactive | inactive | inactive | inactive | inactive | inactive | inactive | inactive | inactive | inactive | inactive |  |  | 
CCOC(=O)C(Cl)Cc1cc(-n2nc(C)n(C(F)F)c2=O)c(F)cc1Cl (configuration not stated) | inactive | inactive | inactive | inactive | inactive | inactive | inactive | inactive | inactive |  | inactive | 54.5 µM (active) | 54.5 µM (active) |  |  |  | inactive | 61.1 µM (active) | inactive | inactive
Cc1ccc(Cl)c(O)c1 | inactive | inactive | inactive | inactive | inactive | inactive | inactive | inactive | inactive | inactive |  | inactive | inactive |  |  |  | inactive | inactive | inactive | inactive
CCOC(=O)COc1ccc(Cl)cc1Cl | inactive | inactive | inactive | inactive | inactive | inactive | inactive | inactive | inactive |  | inactive | inactive | inactive |  |  |  |  | inactive | inactive | inactive
CC(C)(C1CCC(O)CC1)C1CCC(O)CC1 (configuration not stated) | inactive | inactive | inactive | inactive | inactive | inactive | inactive | inactive |  |  | inactive | inactive | inactive |  |  |  | inactive |  | inactive | inactive
Cc1cccc2sc3nncn3c12 | inactive | inactive | inactive | inactive | inactive | inactive | inactive | inactive |  |  | inactive | inactive | inactive |  |  |  | inactive |  | inactive | inactive
C#CCOC(=O)/C=C(C)/C=C/CC(C)CCCC(C)C (configuration not stated) | inactive | inactive | inactive | inactive | inactive | inactive | inactive | inactive | inactive |  | inactive | inactive |  |  |  |  | inactive | inactive | inactive | 
C[N+]1(C)CCCCC1 | inactive | inactive | inactive | inactive | inactive | inactive | inactive | inactive |  |  | inactive | inactive | inactive | inactive | inactive | inactive | inactive |  | inactive | 
CC[C@@H](CO)NC(=O)[C@@H]1C=C2c3cccc4[nH]cc(c34)C[C@H]2N(C)C1 | inactive | inactive | inactive | inactive | inactive | inactive | inactive | inactive | inactive |  |  | inactive | inactive |  | inactive | inactive | inactive | inactive |  | 
N=C(N)[Se] | inactive | inactive | inactive | inactive | inactive | inactive | inactive | inactive | inactive |  |  | 4.87 µM (active) | 2.44 µM (active) |  |  |  | inactive | 2.44 µM (active) | inactive | inactive
ClC(Cl)(Cl)Cl | inactive | inactive | inactive | inactive | inactive | inactive | inactive | inactive |  |  | inactive | inactive | inactive |  |  |  | inactive | inactive | inactive | inactive
O=C(O)CBr | inactive | inactive | inactive | inactive | inactive | inactive | inactive | inactive |  |  | inactive | inactive | inactive |  |  |  | inactive | inactive | inactive | inactive
CC(C)(O)C(Cl)(Cl)Cl | inactive | inactive | inactive | inactive | inactive | inactive | inactive | inactive | inactive |  |  | inactive |  |  |  |  | inactive | inactive | inactive | 
COc1cc(CC(C)N)cc(OC)c1OC (configuration not stated) | inactive | inactive | inactive | inactive | inactive | inactive | inactive | inactive | inactive |  | inactive | inactive | inactive |  |  |  |  |  | inactive | 
CCC(C)(C#N)N=NC(C)(C#N)CC (configuration not stated) | inactive | inactive | inactive | inactive | inactive | inactive | inactive | inactive |  |  | inactive | inactive | inactive | inactive | inactive | inactive | inactive | inactive | inactive | inactive
C=CCc1cc(OC)c2c(c1)OCO2 | inactive | inactive | inactive | inactive | inactive | inactive | inactive | inactive | inactive |  | inactive | inactive | inactive |  |  |  | inactive |  | inactive | inactive
c1ccc2c(c1)CCNC2 | inactive | inactive | inactive | inactive | inactive | inactive | inactive | inactive |  |  | inactive | inactive | inactive |  |  |  | inactive | inactive | inactive | 
C=CCN1CC[C@]23CCCC[C@H]2[C@H]1Cc1ccc(O)cc13 | inactive | inactive | inactive | inactive | inactive | inactive | inactive | inactive | inactive |  |  | 21.1 µM (active) | inactive |  |  |  |  |  | inactive | 
